Among the data in PubChem BioAssay AID492962 (National Center for Advancing Translational Sciences (NCATS), 2010) are outcome and activity values, retold here.

Each structure is given as a SMILES string. Values without a mark were called inactive. Activity calls are given as the source filed them. How the calls were made is not given here.

The nature of this test: Mouse Th1 T cell differentiation assay for inhibitors of ROR gamma transcriptional activity. The following applies: mouse naive CD4 T cells, Th1 IFN-g flow cytometry; activity: at 30 µM, active compounds read high unless noted; outcome: at 3 µM unless noted. The source says:
NIH Molecular Libraries Probe Production Network [MLPCN] NIH Chemical Genomics Center [NCGC] MLPCN Grant: R03 DA026211-01 Assay Provider: Dan Littman, New York University Keywords: NIH Roadmap, MLPCN, MLI, MLSMR, qHTS, NCGC, qHTS, nuclear hormone receptor, retinoic acid-related orphan receptor, ROR gamma Assay Overview: The retinoic acid-related orphan receptor (ROR) gamma is a transcription factor that has a central role in the differentiation of Th17 cells, a subset of T helper cells that secrete the inflammatory cytokines IL-17a, IL-17f, and IL-22. Th17 cells have been implicated in graft versus host disease, autoimmune disease and asthma. ROR gamma is induced in naive T helper cells in the presence of TGF-beta combined with IL-6, IL-21, or IL-23, and thereafter directs the expression of the Th17 lineage cytokines. To confirm the selectivity of ROR gamma inhibitors, compounds with strong inhibitory activities on Th17 cells were tested in a mouse Th1 T cell differentiation assay. T cells differentiate into Th1 cells in the presence of IL-12 and IL-2. […] Th1 differentiation was tracked by the induction of interferon gamma (IFN-g) expression as measured by an anti-IFN-g antibody using flow cytometry.
Assay Protocol Summary: Cells from lymph nodes and spleens derived from six to eight week old IL17a-GFP mice (Biocytogen LLC) were used for T cell purification. B220- cells were isolated on an autoMACS Pro with bead depletion of B220+ cells (Miltenyi). Naive CD4+ T cell were further purified as TCRb+CD8- DAPI- CD19- CD4+CD25- CD62L+CD44low/Int by cell sorting on a FACSAria (BD). Cells were cultivated in an incubator at 37 C and 5% CO2 in RPMI 1640 medium (Invitrogen) supplemented with 10% (vol/vol) heat-inactivated FBS (Hyclone), penicillin-streptomycin, 2 mM glutamine and 0.1 mM nonessential amino acids. Cells were seeded on day 0 at a density of 0.4E5 cells per ml in 96-well plates coated with anti-CD3e (5 ug/ml) and anti-CD28 (10 ug/ml). Cells were cultured for 4~5 days in Th1 [IL-12 (10 ng/ml), IL-2 (100 U/ml), anti-IL-4] condition. […]
On the technique in general: Flow cytometry measures light scatter and fluorescence of single cells or particles in a stream.
Regarding `COc1cc(O)c(C(CC(=O)N2CC(C)CC(C)C2)c2ccc3c(c2)OCO3)c(OC)c1` (stereo not drawn), the outcome was “inactive”.

Take `CC1CCCN(C(=O)CC(c2ccc3c(c2)OCO3)c2ccc3ccccc3c2O)C1` (stereo not drawn): the activity was 32.5% [at 25 µM, active compounds read high]. The same measure, in the same setting: the value for `COc1cc(O)c(C(CC(=O)N2CCCC(C)C2)c2ccccc2OC)c(OC)c1` (stereo not drawn) was 46.1%.
